Where “and” joins values, the source holds several entries; their conditions need not be identical. Equal entries are not always repeated. This is part of a sample that, as a whole, favours compounds with a hit. Of some 79,000 tested, about 15% had one in any assay. Unmarked numbers belong to inactive results. Calls of active or inactive are those of the source. Cut-off read from the data, not from the text of the source: active = growth inhibition above about 70%; inactive = the rest.

A short description of assay [1]: NCI Yeast Anticancer Drug Screen. Data for the rad50 strain (AID 155).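 Note: 0% = growth of vehicle-only cultures of the same strain.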 The following applies: S. cerevisiae rad50 strain growth inhibition, active compounds read high; at 50.0 µM unless noted. The method, boiled down:
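DNA repair mutant yeast, compound exposure, growth read-out; inhibition is taken relative to vehicle.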

Assay [2] can be described thus: NCI Yeast Anticancer Drug Screen. Data for the mec2-1 strain (AID 157). The following applies: S. cerevisiae mec2-1 strain, active compounds read high; at 50.0 µM unless noted. The method, boiled down:
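Strain: mec2-1 (DNA repair/cell cycle alteration). Compound exposure, then growth measured; inhibition expressed relative to vehicle.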

Assay [3] in a line: NCI Yeast Anticancer Drug Screen. Data for the sgs1 mgt1 strain (AID 161).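 Note: 0% = growth of cultures given vehicle only.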 Particulars: S. cerevisiae sgs1 mgt1 strain, active compounds read high; at 50.0 µM unless noted. The method, boiled down: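 Read-out: growth inhibition vs vehicle controls. Cells: mutant yeast strain deficient in DNA damage repair.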
Assay [4] in a line: NCI Yeast Anticancer Drug Screen. Data for the cln2 rad14 strain (AID 165).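 Note: 0% = growth equal to vehicle treated cultures.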 The following applies: S. cerevisiae cln2 rad14 strain, active compounds read high; at 50.0 µM unless noted. The method, boiled down:
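Compounds are applied to the cln2 rad14 yeast strain, and growth is then compared with that of vehicle-treated cultures to give inhibition.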

The nature of assay [5]: NCI Yeast Anticancer Drug Screen. Data for the bub3 strain (AID 167). Particulars: S. cerevisiae bub3 mutant strain, active compounds read high; at 50.0 µM unless noted. The method, boiled down: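 In this screen, a yeast mutant lacking normal mitotic checkpoint function is challenged with compound. Relative growth versus vehicle gives the inhibition value.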
Assay [6] in a line: NCI Yeast Anticancer Drug Screen. Data for the mlh1 rad18 strain (AID 175). Particulars: S. cerevisiae mlh1 rad18 strain growth inhibition, active compounds read high; at 50.0 µM unless noted. The method, boiled down:
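Read-out is yeast growth inhibition, calculated against vehicle-only controls. The compound was applied to a strain engineered with DNA damage repair alterations.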

`O=c1c2ccccc2n2c(=S)[nH]nc2n1-c1ccccc1`: the growth inhibition was -2.7% in assay [1]; 3.55% in assay [2]; -12.2% in assay [3]; 6.95% in assay [4]; 0.05% in assay [5]; -10.8% in assay [6].
For `CN1NC(c2ccccc2)=C(C#N)C(=O)CC1c1ccccc1` (centres undefined), the growth inhibition is 6.8% in assay [1]; -2.5% in assay [2]; 13.1% in assay [3]; -1.4% in assay [4]; 8.95% in assay [5]; 10.2% in assay [6].
As for `O=C(CO)C(O)C(O)C(O)C(O)CO` (centres undefined), the growth inhibition in assay [1] was 19.2% and -6.1%; in assay [2] it was 4.7% and 1.6%; in assay [3], 20.3% and 3.4%; in assay [4] it was -1.1% and -1.05%; in assay [5], 32.5% and -3.2%; in assay [6], 20.9% and 5.8%.
Turning to `CC(=O)Nc1ccc(CCCc2ccc([N+](=O)[O-])cc2)cc1`, the growth inhibition is 3.15% in assay [1]; 3.35% in assay [2]; -10.9% in assay [3]; -70.2% in assay [4]; 1.6% in assay [5]; 0% in assay [6].
As to `C=C1CC(c2ccccc2)(c2cccs2)OC1=O` (centres undefined), the growth inhibition in assay [1] was 67.7%; in assay [2], 93.6% (active); in assay [3] it was 96.2% (active); in assay [4] it was 14.3%; in assay [5], 90.5% (active); in assay [6] it was 90.7% (active).
Consider `Cn1ccnc1C(O)(c1nccn1C)c1nccn1C`, for which the growth inhibition in assay [1] was -5.75%; in assay [2] it was -2.55%; in assay [3], 2.15%; in assay [4], 19.1%; in assay [5], -8.35%; in assay [6] it was 16.2%.
With `C[n+]1c(/C=C\C=C\c2ccccc2)sc2ccccc21`, the growth inhibition in assay [1] was 16.6%; in assay [2] it was 2.05%; in assay [3], 16.1%; in assay [4], 18.1%; in assay [5], 3%; in assay [6], 11.2%.
For `O=[N+]([O-])c1ccc(Sc2ncnc3c2ncn3C2OC(CO)C(O)C2O)c2nonc12` (centres undefined), the growth inhibition in assay [1] is 3.05%; in assay [2], -12.4%; in assay [3], -2.4%; in assay [4], 16.1%; in assay [5], -2.95%; in assay [6] it was 33.2%.
With `Cc1cc(CSC(=N)N)c(CSC(=N)N)cc1C`, the growth inhibition in assay [1] is 9.75%; in assay [2] it was -3.85%; in assay [3] it was -2.45%; in assay [4], -4.25%; in assay [5], 4.65%; in assay [6], 2.05%.
As to `COc1ccc2oc(=N)c(C(=O)Nc3ccccc3)cc2c1`, the growth inhibition in assay [1] was 24.2%; in assay [2], 20.1%; in assay [3], -10.5%; in assay [4], 4.9%; in assay [5], -4.85%; in assay [6] it was -38.4%.
As for `CCCCOC(=O)NC(=O)c1cc2cc(Cl)ccc2oc1=O`, the growth inhibition in assay [1] is 4.65%; in assay [2] it was 17.9%; in assay [3], 13.9%; in assay [4], 10.7%; in assay [5], 23.1%; in assay [6], 18.8%.
As to `CNC(CCCCC1CCCCC1)C(=O)O` (centres undefined), the growth inhibition was 8.2% in assay [1]; 3.4% in assay [2]; 12.1% in assay [3]; -10.8% in assay [4]; -8.2% in assay [5]; -0.2% in assay [6].
For the molecule `COC(=O)[C@@H]1Cc2cc(O)c(O)cc2C2(CCN(C)CC2)O1`, the growth inhibition in assay [1] was -21.5%; in assay [2] it was -22.8%; in assay [3] it was -17.6%; in assay [4], -12.2%; in assay [5], -10.7%; in assay [6], -29.1%.
Turning to `Cc1ccc(C)n1-n1c(Cc2ccccc2)n[nH]c1=O`, the growth inhibition was -21.8% in assay [1]; -19.3% in assay [2]; -15.1% in assay [3]; 2.75% in assay [4]; -31.8% in assay [5]; -12.7% in assay [6].
As for `O=c1oc(-c2ccccc2CCl)nc2ccccc12`, the growth inhibition was 0.95% in assay [1]; -17.1% in assay [2]; 15.8% in assay [3]; 15.3% in assay [4]; -13.8% in assay [5]; -5.9% in assay [6].
`NC(=O)c1c([N+](=O)[O-])ncn1C1OC(CO)C(O)C1O` (centres undefined): the growth inhibition in assay [1] is 20.5%; in assay [2], -7.75%; in assay [3] it was -5.8%; in assay [4] it was -12.2%; in assay [5], 5.8%; in assay [6], 14.1%.
`Cc1ccc(S(=O)(=O)CC(=O)NC(C)C)cc1`: the growth inhibition in assay [1] is -3.9%; in assay [2] it was -17%; in assay [3], 4%; in assay [4], 17.2%; in assay [5], 3.2%; in assay [6], 20.8%.
`BrC(Br)(Br)Br`: the growth inhibition was 74% (active) in assay [1]; 12.6% in assay [2]; 31.8% in assay [3]; -19.6% in assay [4]; 27.4% in assay [5]; 57.2% in assay [6].
Consider `CCCCC/C([O-])=C1/C(=O)N(c2ccccc2)N=C1C.CCCCC/C([O-])=C1/C(=O)N(c2ccccc2)N=C1C.[Cu+2]`, for which the growth inhibition in assay [1] was 2.1%; in assay [2] it was 0.75%; in assay [3], -13.7%; in assay [4], -6.1%; in assay [5], -2.75%; in assay [6] it was 7.75%.
Turning to `CCCCCCCCCCCCSCCSCCCCCCCCCCCC`, the growth inhibition is 9.85% in assay [1]; 15.4% in assay [2]; 4.9% in assay [3]; -26.8% in assay [4]; -29.4% in assay [5]; 1.3% in assay [6].
Take `Cn1c2c(c(=O)c3ccccc31)CC(O)C(C)(C)O2` (centres undefined): the growth inhibition in assay [1] was -23.6%; in assay [2], -35.7%; in assay [3], -6.4%; in assay [4], 6%; in assay [5] it was 3.35%; in assay [6], -2.65%.
Consider `ClCc1ccc(OCc2ccccc2)cc1`, for which the growth inhibition in assay [1] was -2.85%; in assay [2] it was -1.45%; in assay [3], -11.2%; in assay [4], 9.3%; in assay [5], -29.1%; in assay [6], -6.25%.
As to `NC(C=O)C(O)C(O)C(O)CO` (centres undefined), the growth inhibition is -1.75% in assay [1]; -18.2% in assay [2]; 4.95% in assay [3]; -10.2% in assay [4]; -19.5% in assay [5]; -6.9% in assay [6].
For the molecule `COc1ccc(C2c3cc4c(cc3C(O)C3CCC(=O)N23)OCO4)cc1` (centres undefined), the growth inhibition in assay [1] was -31.6%; in assay [2], 3.3%; in assay [3], -17.2%; in assay [4], -1.25%; in assay [5] it was -7.4%; in assay [6], -15.1%.
Consider `Oc1cc2c(cc1C(Nc1ncccn1)c1ccc3c(c1)OCO3)OCO2` (centres undefined), for which the growth inhibition in assay [1] is -0.4%; in assay [2], 6.8%; in assay [3], 12.8%; in assay [4], -16.3%; in assay [5], 19.4%; in assay [6] it was 15.3%.
Regarding `O=C(O)C1=CCCc2ccc3ccccc3c21`, the growth inhibition was 10.2% in assay [1]; 6% in assay [2]; 0.2% in assay [3]; -20.4% in assay [4]; -27.9% in assay [5]; 6.25% in assay [6].
As to `[Mn+2].[NH-]C(Cc1ccc(O)cc1)C(=O)O.[NH-]C(Cc1ccc(O)cc1)C(=O)O` (centres undefined), the growth inhibition in assay [1] was 0.35%; in assay [2] it was 15.3%; in assay [3], -10.5%; in assay [4], -19.1%; in assay [5], 0.95%; in assay [6], -13%.
In the case of `COc1ccccc1/C=C\C#N`, the growth inhibition was -9.2% in assay [1]; -6.1% in assay [2]; -6.45% in assay [3]; -28% in assay [4]; -29.2% in assay [5]; -13.4% in assay [6].
On to `COc1ccc2c(c1)OC[C@@H]1c3cc(NS(=O)(=O)c4ccccc4)cc(OCc4ccccc4)c3O[C@H]21`, for which the growth inhibition in assay [1] is -16.4%; in assay [2], -8.75%; in assay [3], -13.5%; in assay [4] it was -17.3%; in assay [5], 1.4%; in assay [6], -6.55%.
`CCc1cccc(C(C)C)c1NC(=O)C(=O)Nn1c(=S)[nH]c2ccccc2c1=O`: the growth inhibition in assay [1] is -7.15%; in assay [2] it was -23.1%; in assay [3], -10.2%; in assay [4], 2.75%; in assay [5], -17.2%; in assay [6] it was -12.6%.
Regarding `CC1CC(C)NC(=S)N1` (centres undefined), the growth inhibition in assay [1] is -16.6%; in assay [2], -3.9%; in assay [3], -9.85%; in assay [4], 16.7%; in assay [5], 3.25%; in assay [6] it was -5.95%.
In the case of `CCOC(Cn1ccc[n+]1CC(=O)c1ccccc1)OCC`, the growth inhibition is 0.9% in assay [1]; -5.25% in assay [2]; -10.8% in assay [3]; -21.6% in assay [4]; -5.75% in assay [5]; 9.1% in assay [6].
For `Cc1ccc2nc(Sc3c([N+](=O)[O-])ncn3C)[nH]c2c1`, the growth inhibition was -16.1% in assay [1]; -16.4% in assay [2]; -18.2% in assay [3]; 5.75% in assay [4]; -20.7% in assay [5]; -25.4% in assay [6].
Take `O=C(O)CNC(=S)SCC(=O)O`: the growth inhibition in assay [1] is -2.4%; in assay [2], -6.55%; in assay [3], -23.1%; in assay [4], -32.4%; in assay [5], 5.2%; in assay [6], -19.6%.
As to `COc1ccc(C=NCC(OC)OC)cc1OCc1ccccc1`, the growth inhibition in assay [1] was -14.9%; in assay [2], 7.15%; in assay [3], 14%; in assay [4] it was -16.4%; in assay [5] it was -3.05%; in assay [6], 12.4%.
Turning to `Cc1ccc2c(c1)C1(c3ccc(Cl)cc3Cl)Oc3ccc(C)cc3C(c3ccc(Cl)cc3Cl)(O2)O1`, the growth inhibition was -1.5% in assay [1]; 1.5% in assay [2]; 3.1% in assay [3]; -4.65% in assay [4]; -2.7% in assay [5]; 16.6% in assay [6].
On to `CC1OC(O)C(O)C(O)C1O` (centres undefined), for which the growth inhibition in assay [1] is -19.3% and 13.9%; in assay [2], -11.7% and 6.25%; in assay [3] it was -43.6% and 31%; in assay [4], -65.2% and 34.1%; in assay [5] it was -39.3% and 27.2%; in assay [6], -28.6% and 25.6%.
`NC(=S)N/N=C1/CN(c2ccc(Cl)c(Cl)c2)CC(=O)C1c1nc2ccccc2s1` (centres undefined): the growth inhibition is 49.1% in assay [1]; 28.6% in assay [2]; 53% in assay [3]; 26.1% in assay [4]; -0.65% in assay [5]; 52.2% in assay [6].
With `COC(=O)C(Br)C(Br)c1cc(OC)c(OC)c(OC)c1` (centres undefined), the growth inhibition in assay [1] is 48.2%; in assay [2] it was 9.6%; in assay [3], 2.3%; in assay [4] it was 40%; in assay [5], 10.4%; in assay [6], 14.2%.

The values above are taken from PubChem BioAssay (NCI).
